Some compounds were tested as several samples or in several runs, with calls that do not always agree. The source made the active and inactive calls. The calls were made as follows: active = hit-call score of the fitted dose curve at least 0.9, where 1 is the maximum; inactive = score below 0.9.
How the values were obtained:
[1] = read-out: Vascular endothelial growth factor receptor 2 (Homo sapiens) (UniProt P35968); experiment: BSK_4H_VEGFRII: BioMAP Diversity Plus: 4H Assay for Vascular endothelial growth factor receptor 2 (VEGFR2) Biomarker Activity (AID 2283031); conditions: primary human endothelial cells (HUVEC); actives raise or lower the signal
Summary of the method: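 In this multiplexed HUVEC system, biomarker ELISA was performed after 24 h chemical exposure. Parallel SRB staining (TCA fixation, 560 nm) tracked cytotoxicity; DMSO served as baseline.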

[2] = read-out: Human Leukocyte Antigen - DR isotype (HLADR), HLA-DRA (gene 3122); experiment: BSK_BE3C_HLADR: BioMAP Diversity Plus: BE3C Assay for Human Leukocyte Antigen - DR isotype (HLADR) Biomarker Activity (AID 2283032); conditions: primary human bronchial epithelial cells; actives raise or lower the signal
Summary of the method: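 Signal came from an ELISA for HLA-DR in human bronchial epithelial primary cells harvested 24 h after treatment; gain- and loss-of-signal fitting used DMSO controls as reference.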

[3] = read-out: Vascular cell adhesion molecule 1 (VCAM1), VCAM1 (gene 7412); experiment: BSK_4H_VCAM1: BioMAP Diversity Plus: 4H Assay for Vascular cell adhesion molecule 1 (VCAM1) Biomarker Activity (AID 2283033); conditions: primary human endothelial cells (HUVEC); actives raise or lower the signal
Summary of the method: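 Endpoint derived from bidirectional fitting against DMSO controls of VCAM-1 ELISA signal in umbilical vein endothelial cells sampled at 24 h following treatment.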

[4] = read-out: Interferon-gamma inducible Protein 10 (IP10), CXCL10 (gene 3627); experiment: BSK_BE3C_IP10: BioMAP Diversity Plus: BE3C Assay for Interferon-gamma inducible Protein 10 (IP10) Biomarker Activity (AID 2283034); conditions: primary human bronchial epithelial cells; actives raise or lower the signal
Summary of the method: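 Using primary human bronchial epithelial cultures, the assay captures IP-10 by ELISA one day (24 h) after exposure. Parallel SRB staining of total protein flags overt cytotoxicity. Fits run bidirectionally relative to DMSO.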

[5] = read-out: Transforming growth factor beta 1 (TGFb1), TGFB1 (gene 7040); experiment: BSK_BE3C_TGFb1: BioMAP Diversity Plus: BE3C Assay for Transforming growth factor beta 1 (TGFb1) Biomarker Activity (AID 2283036;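 also: TGF-b1 protein level measured by ELISA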); conditions: primary human bronchial epithelial cells; actives raise or lower the signal
Summary of the method: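 In this human primary bronchial epithelial system, an ELISA quantified TGF-b1 one day after dosing. Endpoint changes in either direction were fitted relative to DMSO.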

[6] = read-out: Plasminogen activator inhibitor-1 (PAI1), SERPINE1 (gene 5054); experiment: BSK_BE3C_PAI1: BioMAP Diversity Plus: BE3C Assay for Plasminogen activator inhibitor-1 (PAI1) Biomarker Activity (AID 2283037); conditions: primary human bronchial epithelial cells; actives raise or lower the signal
Summary of the method: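 PAI-1 biomarker levels in treated human bronchial epithelial cells are determined by ELISA at 24 h. Both increases and decreases relative to DMSO are fitted.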

[7] = read-out: urokinase plasminogen activator (uPA), PLAU (gene 5328); experiment: BSK_BE3C_uPA: BioMAP Diversity Plus: BE3C Assay for urokinase plasminogen activator (uPA) Biomarker Activity (AID 2283038); conditions: primary human bronchial epithelial cells; actives raise or lower the signal
Summary of the method: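 Using confluent primary human lung bronchial epithelial cultures, we dosed chemicals, waited 24 h, then ran a uPA ELISA, fitting bidirectionally against DMSO.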

[8] = read-out: Urokinase-type plasminogen activator receptor (uPAR), PLAUR (gene 5329); experiment: BSK_BE3C_uPAR: BioMAP Diversity Plus: BE3C Assay for Urokinase-type plasminogen activator receptor (uPAR) Biomarker Activity (AID 2283039); conditions: primary human bronchial epithelial cells; actives raise or lower the signal;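 also: uPAR protein level measured by ELISA on the cells; cells exposed to compound for one day before measurement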
Summary of the method: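 A uPAR ELISA serves as the readout, taken 24 h after treating primary human bronchial epithelial cells. Responses in either direction are fitted against DMSO, which defines baseline activity.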

[9] = read-out: Interleukin-6 (IL6), IL6 (gene 3569); experiment: BSK_CASM3C_IL6: BioMAP Diversity Plus: CASM3C Assay for Interleukin-6 (IL6) Biomarker Activity for (AID 2283040); conditions: primary human coronary artery smooth muscle cells; actives raise or lower the signal

Measured: AC50

CN(C)[C@@H]1C(=O)C(C(N)=O)=C(O)[C@@]2(O)C(=O)C3=C(O)c4c(O)cccc4[C@@](C)(O)[C@H]3[C@H](O)[C@@H]12
inactive: [1] | [2] | [3] | [4] | [5] | [6] | [7] | [8] | [9]
active: [6] 3.97 µM

CCOP(=S)(OCC)SCCSCC
inactive: [1] | [2] | [3] | [4] | [5] | [6] | [7] | [8] | [9]

COP(=O)(NC(C)=O)SC (configuration not stated)
inactive: [1] | [2] | [3] | [4] | [5] | [6] | [7] | [8] | [9]

COc1ccc(C(=CC(=O)N2CCOCC2)c2ccc(Cl)cc2)cc1OC
inactive: [1] | [2] | [3] | [4] | [5] | [6] | [7] | [8] | [9]

CCCCSP(=O)(SCCCC)SCCCC
inactive: [3] | [4] | [5] | [6] | [7] | [8] | [9]
active: [2] 20 µM

Cc1nn(-c2cc(NS(C)(=O)=O)c(Cl)cc2Cl)c(=O)n1C(F)F
inactive: [1] | [2] | [3] | [4] | [5] | [6] | [7] | [8] | [9]

CC(COc1ccc(Oc2ccccc2)cc1)Oc1ccccn1 (configuration not stated)
inactive: [1] | [2] | [3] | [4] | [5] | [6] | [8] | [9]
active: [7] 17.8 µM

CNC(=O)ON=C(SC)C(=O)N(C)C
inactive: [1] | [2] | [3] | [4] | [5] | [6] | [7] | [8] | [9]

C#CCC1=C(C)C(OC(=O)C2C(C=C(C)C)C2(C)C)CC1=O (configuration not stated)
active: [4] 27.1 µM
inactive: [1] | [2] | [3] | [5] | [6] | [7] | [8] | [9]

CNC(=O)Oc1cccc2c1OC(C)(C)O2
active: [3] 20 µM
inactive: [1] | [2] | [4] | [5] | [6] | [7] | [8] | [9]

FC(F)C(F)(F)OCC(Cn1cncn1)c1ccc(Cl)cc1Cl (configuration not stated)
inactive: [1] | [5] | [6] | [7] | [8] | [9]
active: [2] 29.8 µM | [3] 29.7 µM | [4] 26.4 µM

CC(C1CC1)C(O)(Cn1cncn1)c1ccc(Cl)cc1 (configuration not stated)
inactive: [1] | [2] | [3] | [4] | [5] | [6] | [7] | [8] | [9]

C#CC(C)(C)NC(=O)c1cc(Cl)cc(Cl)c1
inactive: [1] | [3] | [5] | [6] | [7] | [8] | [9]
active: [2] 4.39 µM | [4] 14.9 µM

CCOP(=S)(OCC)Oc1ccc([N+](=O)[O-])cc1
inactive: [1] | [2] | [3] | [4] | [5] | [6] | [7] | [8] | [9]

CC(=NC#N)N(C)Cc1ccc(Cl)nc1
inactive: [1] | [2] | [3] | [4] | [5] | [6] | [7] | [8] | [9]

CC(Oc1cccc(Cl)c1)C(=O)O (configuration not stated)
inactive: [1] | [2] | [3] | [4] | [5] | [6] | [7] | [8] | [9]

Cc1ccn2nc(S(=O)(=O)Nc3c(F)cccc3F)nc2n1
inactive: [1] | [2] | [3] | [4] | [5] | [6] | [7] | [8] | [9]

CCOP(=S)(OCC)OC(Cl)C(Cl)(Cl)Cl (configuration not stated)
active: [9] 20 µM
inactive: [1] | [2] | [3] | [4] | [5] | [6] | [7] | [8]
